Screening data deposited in PubChem BioAssay by Broad Institute.
In the library only some 2.1% were active in any assay of this set; here they are far more common.
Env fusion inh = HIV envelope-mediated fusion inhibition; 1.1% of 360,000 active; inhibition, % at 12.3 µM; HeLa-JRFL Env/CEM21 cell fusion, luciferase; AID 651610;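 active = mean replicate inhibition score of at least 50 and every replicate individually at or above 50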;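 note: 0% = plate neutral controls and 100% = maraviroc near 300 nM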
MLL AF4-AF9 inh = inhibitors of human MLL-AF4/AF9 interaction | P42568 | AlphaScreen, biotin-AF4 peptide binding to FLAG-AF9 | inhibition, % at 10 µM | 0.47% of 350,000 active | AID 651704;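 active = every replicate reaching a set inhibition limit, whatever the replicate mean, cut at about 25% in these data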;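 note: 0% = plate neutral control median and 100% = total signal loss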
Target sequence (P42568 whole entry, looked up): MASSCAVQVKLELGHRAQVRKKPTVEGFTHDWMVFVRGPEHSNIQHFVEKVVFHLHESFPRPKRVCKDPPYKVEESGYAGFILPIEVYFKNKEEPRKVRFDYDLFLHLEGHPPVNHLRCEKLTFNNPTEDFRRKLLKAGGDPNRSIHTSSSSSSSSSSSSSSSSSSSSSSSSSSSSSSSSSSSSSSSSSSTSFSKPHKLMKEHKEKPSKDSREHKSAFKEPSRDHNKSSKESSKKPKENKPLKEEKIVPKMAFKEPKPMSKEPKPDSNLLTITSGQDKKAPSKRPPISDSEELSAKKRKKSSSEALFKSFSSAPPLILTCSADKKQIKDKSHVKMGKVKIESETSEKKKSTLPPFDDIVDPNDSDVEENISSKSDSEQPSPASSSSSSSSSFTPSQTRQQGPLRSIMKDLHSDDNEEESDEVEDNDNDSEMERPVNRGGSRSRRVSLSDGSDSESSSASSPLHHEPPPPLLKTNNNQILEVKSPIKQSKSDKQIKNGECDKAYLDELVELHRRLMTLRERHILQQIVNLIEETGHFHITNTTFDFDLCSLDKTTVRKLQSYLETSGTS
GSIS activator = GLuc luminescence reporter in INS-1E cells, primary screen for activators of glucose-dependent secretion of insulin; AID 743287; activation, % at 16.6 µM; INS-1E GLuc reporter insulin secretion, 2-3 h; 0.61% of 370,000 active;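 active = lowest replicate activation of at least 40%, so every replicate reaches that level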;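 note: 0% = median of neutral control wells and 100% = median of IBMX positive control wells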
PGC1a acetyl inh = modulators of PGC1a acetylation; U2OS PGC1a acetylation, AlphaScreen anti-acetyl-lysine; with virally co-expressed GCN5 acetyltransferase; 0.17% of 350,000 active; inhibition, % at 15.6 µM;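 active = every replicate shows inhibition of at least 40%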;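 note: 0% = neutral control wells and 100% = positive control wells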
NSD2 inh = NSD2 (human) methyltransferase inhibition | 0.54% of 310,000 active | inhibition, % at 12.5 µM | NSD2 peptide methylation, AlphaScreen, 120 min | AID 743445; in the data active = inhibition above about 50%
An asterisk follows results filed as active; ? = inconclusive; / = no result shown; ! = a repeat was not active; [ ] = dose if it differs, or a comment.

SMILES	Env fusion inh	MLL AF4-AF9 inh	GSIS activator	PGC1a acetyl inh	NSD2 inh
CN(C)CC(=O)N[C@H]1CC[C@H](CCNC(=O)C2CCCC2)O[C@@H]1CO	12[16.7 µM]	-1	-6	12	/
CN(C)CC#Cc1ccc([C@@H]2[C@@H](CO)N3CCCCN(C(=O)C4CCCC4)C[C@H]23)cc1	/	/	/	-12	/
CC(C)C[C@H]1CN([C@@H](Cc2ccc(O)cc2)CN2CCC[C@H]2CN2C(=O)C(=O)NC[C@@H]2Cc2ccc(O)cc2)C(=O)C(=O)N1CCc1ccccc1	60*	0	44*	/	/
CC1CCC(C(C)C)C(OC(=O)Cn2c(-c3ccc(Br)cc3)[n+](C)c3ccccc32)C1 (stereo not given)	58*!	14	275*	-45	10
O=c1[nH]nc(-c2ccc(F)cc2)cc1Cc1cccs1	5	/	46*	/	-5
CN1C(=O)c2cc(NS(=O)(=O)c3ccccc3F)ccc2OC[C@@H]2O[C@H](CC(=O)NC3Cc4ccccc4C3)CC[C@@H]21	63*[16.7 µM]	1	-3	/	/
COc1cc(-c2cc(OC)c(O)c(OC)c2)cc(OC)c1O	78*	-22	7	-11	1
CCOC(=O)CSC1=C(C#N)C(c2ccc(Cl)cc2)CC(=O)N1 (stereo not given)	1	-2	-11	4	/
COc1ccc(N2C(=O)CC(Sc3nc(C)cc(C)c3C#N)C2=O)cc1 (stereo not given)	-25	/	63*	0	-1
COc1cc(OC)c2c(-c3ccccc3)cc(=O)oc2c1C(CC(=O)N1CCOCC1)c1ccc(N(C)C)cc1 (stereo not given)	17	20	/	0	/
Cc1ccc(S(=O)(=O)Nc2ccc3ccccc3c2)cc1	-15	8	-7	3	-2
COc1ccc(-n2c(=S)[nH]c3cc(C(=O)Nc4ccc(OC)c(OC)c4)ccc3c2=O)cc1	/	/	76*	-1	4
COc1ccccc1-c1ccc2c(c1)C(C)(Cc1ccccc1C#N)C(=O)N2 (stereo not given)	63*	1	-24	/	3
O=C(N/N=C/c1cccnc1)c1cc(C2CC2)nc2ccccc12	/	/	/	-5	-1
CCOC(=O)c1c(C)oc2ccc(O)c(CN(C)C)c12	/	/	/	-4	2
CN(C)CCn1c(=O)n(Cc2ccccc2)c(=O)c2c3c(sc21)CCCCC3	38	26*	-14	6	5
CCOc1ccc(C(=O)Nc2cccc(C(=O)O)c2C)cc1Cl	60*	2	22	/	-3
C[C@H](CO)N1C[C@H](C)[C@H](CN(C)Cc2ccccc2)OCCCC[C@H](C)Oc2ccc(NC(=O)Nc3ccc4c(c3)OCO4)cc2C1=O	58*[16.7 µM]	2	-28	24	/
CN1CCN(c2ccccc2NC(=O)c2ccc(N3CCCCC3)c([N+](=O)[O-])c2)CC1	7	27*	-2	3	8
CCCC(=O)N(C1CC(C)C(C#N)(C#N)C1(C#N)C#N)N(C)C (stereo not given)	-56	/	7	-29	/
C[C@@H]1CN([C@@H](C)CO)C(=O)c2c(c3ccccc3n2C)-c2ccccc2CO[C@@H]1CN(C)S(=O)(=O)c1ccc(C#N)cc1	/	3	7	-1	/
O=C1O[C@H](c2ccccc2)[C@H](c2ccccc2)N2[C@H]1[C@@H](C(=O)N1CCCCCCC1)[C@]1(C(=O)Nc3ccccc31)[C@H]2c1ccccc1OCCO	59*[16.7 µM]	1	/	-8	/
C[C@H](CO)N1C[C@H](C)[C@@H](CN(C)Cc2ccc(C(=O)O)cc2)OCCCC[C@H](C)Oc2ccc(NC(=O)Nc3ccc(F)cc3)cc2C1=O	-1[16.7 µM]	0	14	-3	/
Cc1onc(-c2ccccc2)c1C(=O)NCCc1ccc(Cl)cc1	/	/	-27	-1	-1
COc1ccccc1CCNC(=O)CSc1nc(-c2ccco2)cc(C(F)(F)F)n1	59*	-4	-11	9	/
SMILES	Env fusion inh	MLL AF4-AF9 inh	GSIS activator	PGC1a acetyl inh	NSD2 inh
CC(C)CC#Cc1ccc2c(c1)O[C@@H](CN(C)Cc1ccccc1)[C@H](C)CN([C@H](C)CO)S2(=O)=O	6[16.7 µM]	/	346*	0	/
COC(=O)c1c(NC(=O)CN2CCC3(O)CCCCC3C2c2ccc(OC)cc2OC)sc(C)c1C (stereo not given)	66*	-1	/	/	2
COC(=O)/C(=C/c1ccc(OC)cc1)NC(=O)c1ccco1	6	/	0	2	-3
Fc1cccc(-c2ccc(C3[C@@H]4CN(Cc5cccnc5)C[C@H]3N4)cc2)c1 (stereo not given in full)	/	8	-8	-37	/
C[C@@H]1CN([C@H](C)CO)C(=O)c2cc(NS(=O)(=O)c3ccc(Cl)cc3)ccc2O[C@@H](C)CCCCO[C@@H]1CN(C)Cc1ccc(C(F)(F)F)cc1	?	-1	-22	4	/
CN1CCc2c(c3ccccc3n2C)C1	-54	/	/	-6	8
COc1cccc(-c2cnc3c(NC=O)cc(-c4ccc(N5CCN(C)CC5)cc4)cn23)c1	-25	35*	9	-2	8
O=C(Nc1ccc(OCC(F)(F)C(F)F)c(C(F)(F)F)c1)c1ccccc1O	78*	/	/	-13	-3
Cc1ncc([N+](=O)[O-])n1Cc1cccc2ccccc12	-20	/	6	/	-1
COc1ccccc1S(=O)(=O)N[C@H]1C=C[C@@H](CC(=O)N2CCOCC2)O[C@H]1CO	20[16.7 µM]	-4	7	4	/
O=C(Nc1ccc(-c2nc3ncccc3o2)cc1)c1ccco1	-118	/	15	/	0
COc1ccc(OC)c(CN2C(=O)c3ccccc3C2c2nnnn2-c2c(C)cccc2C)c1 (stereo not given)	68*	2	-29	/	/
O=C1CCN(c2ncccc2[N+](=O)[O-])CC1	-6	0	16	/	0
Cc1c(Cl)cccc1NS(=O)(=O)c1ccc2c(c1)C1C=CCC1C(c1ccc(C(=O)O)cc1)N2 (stereo not given)	/	/	/	107*	/
O=C(COC(=O)c1cn(-c2ccccc2)nc1-c1ccc(F)cc1)Nc1ncc(Cl)cc1Cl	-11	-1	-1	/	1
COc1ccc(Nc2ccc(Cl)nn2)cc1	0	43*	-2	-3	29
Cc1cc2c(nn1)CCc1c-2no[n+]1[O-]	-1	/	-4	-1	6
O=C(C[C@@H]1C[C@@H]2c3cc(NC(=O)C4CCC4)ccc3O[C@@H]2[C@@H](CO)O1)NCc1ccc(-c2ccccc2)cc1	43[16.7 µM]	-3	13	80*	/
CCC(CNc1cc(OC)cc2cccnc12)NC1CCCCC1 (stereo not given)	15	56*	-12	/	80*
CC1(C(=O)NS(=O)(=O)c2ccc(Cl)s2)CCN1C(=O)C1(c2ccc(Cl)cc2)CC1 (stereo not given)	-3	1	/	8	-4
c1nc(N2CCOCC2)c2c3c(sc2n1)CCCC3	?	/	41*	6	1
CO[C@@H]1CN(C)C(=O)c2ccc(NS(=O)(=O)CC(F)(F)F)cc2OC[C@@H](C)N(C(=O)c2ccc3c(c2)OCO3)C[C@@H]1C	65*[16.7 µM]	/	-5	-10	/
O=C(Nc1ccc(Cl)c(C(F)(F)F)c1)c1ccncc1	-1	0	-4	6	-7
COc1ccc(C(=O)CC(=O)c2ccc(OC)cc2)cc1	-8	0	3	-7	-5
CC(C)C[C@H]1COCn2nncc2CC[C@@H](Cc2ccccc2)C(=O)N1	66*[16.7 µM]	6	-2	/	/
Cc1cccc(CNc2ncnc3ccc(-c4ccc5c(c4)OCCO5)cc23)c1	80*	1	-16	-10	/
